Source: PubChem BioAssay AID760 (NMMLSC, 2007)
About 360 (0.19%) of roughly 190,000 compounds were called active. About 2% were inconclusive and are not listed. The sample holds actives, similar compounds and a random draw of the others, so the mix is not that of the screen. A number with no mark means an inactive call.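 How the source made its calls: active means GTP binding activity at least 20 points away from 100%, either lowered or raised; inconclusive means signal likely due to the compound's own green fluorescence; inactive means the rest.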

Target: Ras-related protein Rab-2A (Canis lupus familiaris) (UniProt P61105)
Test: Rab2 wt fluorescent GTP binding changes, either direction – biochemical, dog, bead-based flow cytometry, multiplex, primary screen (AID 760);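 further: 0% = beads with excess unlabeled GTP and 100% = no-compound control corrected for plate trend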
Conditions: GST-Rab2 wt beads, Bodipy-GTP binding, at 10 µM

Row | SMILES | GTP binding activity
1 | CCOC(=O)c1ccc(NC(=O)C2CC(=O)Nc3nc4ccccc4n32)cc1 (stereo not drawn) | 94%
2 | COc1cccc2c1OCC(CN1CCN(C3CCCCC3)C(CCO)C1)=C2 (stereo not drawn) | 100%
3 | CCN(C(=O)COC(=O)c1cc(S(=O)(=O)N2CCc3ccccc32)ccc1OC)C1CCS(=O)(=O)C1 (stereo not drawn) | 96%
4 | N#C/C(C(=S)Nc1ccccc1)=C1/NN=C(N2CCOCC2)N1c1ccccc1 | 90%
5 | O=c1c(-c2ccccc2)cnc2n1CCS2 | 96%
6 | CCCC(c1nnnn1C(C)(C)C)N1CCN(Cc2ccccc2)CC1 (stereo not drawn) | 98%
7 | O=C(/C=C/c1ccc(N2CCOCC2)cc1)c1ccccc1 | 97%
8 | O=C(Cc1csc(Nc2nc(=S)[nH]c3ccccc23)n1)NCCCN1CCN(c2cccc(Cl)c2)CC1 | 78% (active)
9 | CCOC(=O)C1(Cc2ccc(Cl)cc2)CCN(C(=O)C2=NNC(=O)CC2)CC1 | 101%
10 | CC(NC(=O)C(=O)N/N=C/c1ccc(Cl)cc1)c1ccccc1 (stereo not drawn) | 98%
11 | O=C(Cc1ccccc1)N1CCN(S(=O)(=O)c2ccc([N+](=O)[O-])cc2)CC1 | 98%
12 | CCCCOc1ccc(N(CC(=O)NC(C)C)C(=O)CCC(=O)Nc2ccccn2)cc1 | 97%
13 | Cc1ccc(SC(CC(=O)c2ccc(C(C)(C)C)cc2)C(=O)O)cc1 (stereo not drawn) | 78% (active)
14 | CN(C)CC(C)(C)CNC(=O)c1cc(Br)cc(Br)c1O | 95%
15 | COc1ccc(/C=C/C2=CC(C)(C)NC(=S)N2)c(OC)c1 | 96%
16 | CC1(C)CN(c2ccc(-c3ccnc4ncnn34)cc2)C1=O | 99%
17 | Cc1cc(C)n(-c2nc(C(F)(F)F)nc3ccccc23)n1 | 96%
18 | N#C/C(=C\c1ccc(-c2cccc([N+](=O)[O-])c2)o1)C(=O)NCCN1CCOCC1 | 92%
19 | COC(=O)C1=C(C)NC(=O)/C1=C/c1ccc(CNS(=O)(=O)c2ccc(C)cc2)o1 | 100%
20 | Cc1ccc(Nc2c(F)c(F)c(F)c(F)c2C(=O)O)c(C)c1 | 131% [activator] (active)
21 | CCc1ccccc1NC(=O)CSc1nnc(-c2ccncc2)o1 | 99%
22 | Cc1nc(N2CCOCC2)sc1C(=O)NN | 100%
23 | O=C(COC(=O)C12CC3CC(CC(O)(C3)C1)C2)NC12CC3CC(CC(C3)C1)C2 | 100%

Row | SMILES | GTP binding activity
24 | O=C1c2cccc3c([N+](=O)[O-])ccc(c23)C(=O)N1CC1CCCO1 (stereo not drawn) | 95%
25 | CCOC(=O)CN/C=C(\C#N)c1ccc(F)cc1 | 102%
26 | O=C(Nc1nnc(C2CC2)s1)C1=NN(C2CCS(=O)(=O)C2)C(=O)CC1 (stereo not drawn) | 96%
27 | S=C(NCc1ccc2c(c1)OCO2)NCc1ccco1 | 101%
28 | CC(Sc1nnnn1C1CCCCC1)C(=O)O (stereo not drawn) | 101%
29 | Fc1ccccc1Cc1ccc(Cl)nn1 | 96%
30 | Cc1cc(C)n(-c2ccc3nncn3n2)n1 | 102%
31 | O=C(CCn1c(=O)[nH]c2ccccc2c1=O)NCCCN1CCN(c2cccc(Cl)c2)CC1 | 101%
32 | O=C(Nc1ccc(F)cc1)C1CCN(C(=O)c2ccc([N+](=O)[O-])cc2)CC1 | 97%
33 | Cc1nn(CC(=O)Nc2ccc(C#N)cc2)c(C)c1[N+](=O)[O-] | 99%
34 | O=C(CCC(=O)N1CCCC1)Nc1ccc([N+](=O)[O-])cc1 | 101%
35 | CCO/C=C1\C(=O)N(c2ccc(OCC)cc2)C(=O)c2ccccc21 | 93%
36 | O=C1NC2(CCCCCC2)C(=O)N1CCS(=O)(=O)Oc1ccccc1 | 96%
37 | CC1COc2ccccc2N1C(=O)c1cccnc1Cl (stereo not drawn) | 99%
38 | O=C(CCN1C(=O)c2ccccc2C1=O)NCCCn1ccnc1 | 101%
39 | O=S(=O)(NCc1ccccc1)c1ccc(S(=O)(=O)N2CCCC2)cc1 | 100%
40 | CCOC(=O)C1(Cc2ccccc2C(F)(F)F)CCN(C(=O)c2cc(C)n(C)n2)CC1 | 98%
41 | COc1ccc(N(CC(=O)NC2CCCC2)C(=O)CS(=O)CC(=O)Nc2ccc3c(c2)OCO3)cc1 (stereo not drawn) | 95%
42 | COc1ccc(CCNC(=O)COC(=O)Cc2cc(OC)c(OC)c(OC)c2)cc1 | 96%
43 | Cc1cc(NC(=O)CSc2nc3c(cc2C#N)CCCCC3)no1 | 94%
44 | COC(=O)c1ccc(/C=N/N2C(C)CCCC2C)cc1 (stereo not drawn) | 100%
45 | CCOc1ccccc1Nc1ccc(C(=O)O)cc1[N+](=O)[O-] | 99%
46 | COc1ccc(-c2nn(-c3ccccc3)cc2CN2CCCO2)c(F)c1 | 100%

Row | SMILES | GTP binding activity
47 | CCC(O)C1CCN(Cc2cn(-c3ccc(OC)cc3)nc2-c2cccc(F)c2)CC1 (stereo not drawn) | 102%
48 | CN(C)CCOCCOc1ccc(Cl)c2ccccc12 | 106%
49 | O=C(CC1SC(=Nc2ccccc2F)N(CCN2CCOCC2)C1=O)Nc1ccc(F)cc1F (stereo not drawn) | 97%
50 | COc1ccc(C(=O)OCC(=O)NCC2CCCO2)cc1[N+](=O)[O-] (stereo not drawn) | 93%
51 | O=S(=O)(Nc1cc(S(=O)(=O)N2CCOCC2)ccc1N1CCCC1)c1cccs1 | 98%
52 | Cc1ccc(NC(=O)Nc2cccc(C(F)(F)F)c2)nc1 | 103%
53 | NC(=O)COC(=O)c1sc2cc(F)ccc2c1Cl | 94%
54 | Cc1ccc2cc(CN(c3ccc(C)c(C)c3)S(C)(=O)=O)c(=O)[nH]c2c1 | 98%
55 | Cc1ccnc(NS(=O)(=O)c2ccc(NC(=O)c3ccc(S(=O)(=O)N(C)C)cc3)cc2)n1 | 98%
56 | N/C(=N\OC(=O)COc1ccc([N+](=O)[O-])cc1)c1ccc(Br)cc1 | 98%
57 | CCOC(=O)c1sc(NC(=O)CSc2n[nH]c(CC)n2)nc1C | 97%
58 | Cc1ccccc1CC1(CO)CCCN(Cc2ccc3c(c2)OCCO3)C1 (stereo not drawn) | 99%
59 | C/C(=N\NC(=O)OC(C)(C)C)c1ccc[nH]1 | 98%
60 | CCOC(=O)c1ccc(Nc2cc(C)nc3nc(C)nn23)cc1 | 98%
61 | COc1ccc(CCNC(=O)CCn2c(=O)c3ccccc3n(CC(=O)NCC3CCCO3)c2=O)cc1OC (stereo not drawn) | 96%
62 | COc1c(F)c(F)c(C(=O)O)c(Nc2ccccc2C)c1F | 97%
63 | Cc1ccc(CSc2nc3[nH]ncc3c(=O)[nH]2)cc1 | 79% (active)
64 | CCCSc1nc2[nH]ncc2c(=O)[nH]1 | 99%
65 | O=c1[nH]n2c(-c3ccccc3)nc(O)c2c2ccccc12 | 95%
66 | NS(=O)(=O)c1ccc(NC(=O)COC(=O)c2ccco2)cc1 | 97%
67 | N=C1C(c2nc3ccccc3[nH]2)=C(O)CN1NC(=O)c1c[nH]c2ccccc12 | 96%
68 | COC(=O)c1ccc(NC(=S)NN2CCOCC2)cc1 | 99%
69 | CN1C(=O)/C(=C\c2ccc(-c3ccccc3)o2)SC1=S | 88%

Row | SMILES | GTP binding activity
70 | CC1(C)CC(=O)c2ccc(O)cc2O1 | 97%
71 | COc1ccc(C/C(N)=N/OC(=O)c2ccco2)cc1OC | 101%
72 | CC(=O)Nc1ccc(S(=O)(=O)Nc2nccc(/C=C/c3ccccc3F)n2)cc1 | 99%
73 | COCCN(CCOC)S(=O)(=O)c1ccc(C(=O)Nc2nc3c(s2)CCc2ccccc2-3)cc1 | 102%
74 | CCOc1ccc(N2C(=O)CN(c3cccc4ccccc34)C2=S)cc1 | 99%
75 | COc1ccc(S(=O)(=O)N2CCOCC2)cc1C(=O)Nc1nc2ccccc2s1 | 72% (active)
76 | COC(=O)c1cc(NC(=O)c2cccnc2)ccc1N1CCOCC1 | 96%
77 | COCCNc1nc2nonc2nc1N(C)Cc1ccc(C)cc1 | 95%
78 | CC(=O)NC1C(OCc2ccccc2)OC(COC(C)=O)C(OC(C)=O)C1OC(C)=O (stereo not drawn) | 100%
79 | C=CCN1C(=O)C(O)(CC(=O)c2ccccn2)c2ccccc21 (stereo not drawn) | 107%
80 | COc1cccc(CNC(=O)Cc2csc(Nc3nc(=S)[nH]c4ccccc34)n2)c1 | 93%
81 | Cc1nc(N2CCCCC2)sc1C=O | 105%
82 | Cc1ccc(CSCC(N)C(=O)O)cc1 (stereo not drawn) | 97%
83 | CN(C)CCCn1c(SCCN2C(=O)c3ccccc3C2=O)nc2ccccc2c1=O | 95%
84 | COc1cc(CN(C)Cc2nc3cc(C(F)(F)F)ccc3c(=O)[nH]2)ccc1OC(F)F | 94%
85 | CCCOC1CCCN(Cc2cn(C)nc2-c2ccccc2F)C1 (stereo not drawn) | 96%
86 | CCN(CC(=O)NCc1cccs1)S(=O)(=O)c1ccc(NC(C)=O)cc1 | 96%
87 | Cc1ccnc(NC(=O)CCCOc2ccccc2)c1 | 97%
88 | O=C(N/C(=C\c1ccc(F)cc1)C(=O)N1CCCCCC1)c1ccccc1 | 98%
89 | Cc1ccc(N(C(=O)Cc2cccs2)C2C=CS(=O)(=O)C2)cc1Cl (stereo not drawn) | 100%
90 | COc1ccc2oc(=O)c(C(=O)N3CCCC3)cc2c1 | 98%
91 | S=C(Nc1ccc(Br)cc1Cl)NC1CCN(Cc2ccccc2)CC1 | 100%
92 | O=C(COc1cccc2ccccc12)Nc1cc(S(=O)(=O)N2CCOCC2)ccc1N1CCOCC1 | 98%

Row | SMILES | GTP binding activity
93 | CC1CC(C)CN(C(=O)CSc2ccsc2[N+](=O)[O-])C1 (stereo not drawn) | 102%
94 | COc1ccc(CC(=O)N[C@@H](CCSC)c2nc3ccccc3[nH]2)cc1 | 99%
95 | Cn1cc(-c2ccccc2)cc(C#N)c1=O | 98%
96 | COc1ccc(OC)c(-n2c(=S)[nH]c3cc(C(=O)N4CCCCC4)ccc3c2=O)c1 | 100%
97 | O=C1CCC(=O)N1c1ccc(NCCc2ccccc2F)c([N+](=O)[O-])c1 | 101%
98 | COc1ccc(S(=O)(=O)N(C)C)cc1NC(=O)CSc1ncccn1 | 97%
99 | CCOC(=O)c1nc(Nc2ccc(C(=O)OC)cc2)c2ccccc2n1 | 77% (active)
100 | Clc1ccc(CN2CCN(/N=C/c3cccnc3)CC2)cc1 | 101%
101 | CCC1(CC)NC(=O)N(Cc2nc3ccccc3s2)C1=O | 98%
102 | Cc1ccc(NC(=S)NC(=O)c2ccc(-c3ccccc3)cc2)c(C)c1 | 97%
103 | O=C(/C=C\c1cn(-c2ccccc2)nc1-c1cccs1)N1CCOCC1 | 104%
104 | CCN(CC)c1ccc(C(=O)c2cnc(/N=C/N(C)C)s2)cc1 | 95%
105 | CCCC(=O)OCC(=O)Nc1cc(Cl)ccc1[N+](=O)[O-] | 92%
106 | Cc1ccc(C2=NN(C(=O)COc3ncnc4ccccc34)C(c3ccco3)C2)cc1 (stereo not drawn) | 93%
107 | Cn1nc(-c2ccccc2)c(CO)c1Sc1ccccc1 | 93%
108 | COC(=O)c1cc2n(n1)CCCNC2=O | 100%
109 | CSCC(=O)N1CCCC(C(=O)c2cc(F)ccc2F)C1 (stereo not drawn) | 97%
110 | O=C(NCc1ccccc1Cl)C1CCN(S(=O)(=O)N2CCOCC2)CC1 | 104%
111 | O=C(OCC1O[C@@H](OC(=O)c2cc(O)c(O)c(O)c2)[C@@H](OC(=O)c2cc(O)c(O)c(O)c2)[C@@H](OC(=O)c2cc(O)c(O)c(O)c2)[C@@H]1OC(=O)c1cc(O)c(O)c(O)c1)c1cc(O)c(O)c(O)c1 (stereo partly drawn) | 79% (active)
112 | S=c1[nH]nc(Nc2ccccc2)s1 | 92%
113 | COc1ccc(/C=N/NC(=O)c2ccncc2)cc1CN1CCCc2ccccc21 | 95%
